Source: PubChem BioAssay (National Center for Advancing Translational Sciences (NCATS))
GPT2 inh – inhibitors of human GPT2 alanine aminotransferase; 0.25% of 100,000 active; Recombinant GPT2, coupled pyruvate oxidase/HRP Amplex Red fluorescence; Q8TD30; Potency, µM (series often up to 57.7 µM), most hits filed as inhibitors; note: nearly all actives have a fitted effect of over 60% in size
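GPT2 10ng/uL, a-KG 250uM, L-Ala 2mM, HEPES pH7.5 + 0.0001% Tween; 30 min RT. Then Amplex mix (PO/HRP/ThPP), 30 min RT dark, fluorescence. AOA 50uM used as positive control.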
FLuc inh-1 – Photinus pyralis luciferase inhibition; P08659; purified P. pyralis luciferase, luminescence, biochemical; Potency, µM (highest dose often 115 µM), actives largely listed as inhibitors; 2.5% of 76,000 active; note: nearly all actives have a fitted effect of over 65% in size
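Luminescence read by CCD imager after adding enzyme (10nM final) to wells holding compound, titrated in qHTS. Substrates 10uM each D-luciferin and ATP; buffer 50mM Tris acetate pH 7.5, 10mM Mg acetate, Tween-20, BSA.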
hNpr1 antagonist – human Npr1 receptor antagonism | P16066 | HEK293 hNpr1 GloSensor cGMP, ANP-stimulated luminescence | Potency, µM (top dose mostly 46.3 µM), actives largely listed as inhibitors | 1.6% of 76,000 active | AID 1347048; calls by dose curve; note: nearly all actives have a fitted effect of over 60% in size
Target sequence (P16066 whole entry, looked up): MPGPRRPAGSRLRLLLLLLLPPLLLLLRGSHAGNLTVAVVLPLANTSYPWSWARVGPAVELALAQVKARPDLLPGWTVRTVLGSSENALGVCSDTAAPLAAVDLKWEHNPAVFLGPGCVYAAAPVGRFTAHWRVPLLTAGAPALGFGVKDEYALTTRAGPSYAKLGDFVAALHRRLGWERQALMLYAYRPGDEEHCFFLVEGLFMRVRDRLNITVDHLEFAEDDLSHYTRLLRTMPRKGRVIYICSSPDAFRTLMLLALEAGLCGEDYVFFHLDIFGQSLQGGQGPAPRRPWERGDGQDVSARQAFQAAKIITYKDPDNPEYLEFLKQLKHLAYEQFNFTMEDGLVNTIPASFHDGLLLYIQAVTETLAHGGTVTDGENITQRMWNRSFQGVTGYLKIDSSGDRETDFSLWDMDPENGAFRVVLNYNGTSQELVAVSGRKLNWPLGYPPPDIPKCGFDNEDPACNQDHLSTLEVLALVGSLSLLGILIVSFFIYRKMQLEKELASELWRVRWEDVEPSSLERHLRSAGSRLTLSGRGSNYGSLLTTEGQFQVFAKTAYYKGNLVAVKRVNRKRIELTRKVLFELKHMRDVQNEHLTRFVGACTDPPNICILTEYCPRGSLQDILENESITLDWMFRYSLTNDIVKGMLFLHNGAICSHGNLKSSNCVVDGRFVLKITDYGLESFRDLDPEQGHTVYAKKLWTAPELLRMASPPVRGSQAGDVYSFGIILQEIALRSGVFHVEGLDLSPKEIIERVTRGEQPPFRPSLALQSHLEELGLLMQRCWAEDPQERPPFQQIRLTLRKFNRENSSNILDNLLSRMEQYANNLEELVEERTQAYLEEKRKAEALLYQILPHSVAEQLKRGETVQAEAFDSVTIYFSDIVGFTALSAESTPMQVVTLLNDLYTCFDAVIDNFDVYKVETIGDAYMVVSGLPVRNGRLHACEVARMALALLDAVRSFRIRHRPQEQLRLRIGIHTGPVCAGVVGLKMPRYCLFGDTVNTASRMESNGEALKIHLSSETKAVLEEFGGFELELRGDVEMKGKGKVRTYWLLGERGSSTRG
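Compound pre-incubated 30 min at room temperature on GloSensor-loaded HEK293 cells stably carrying hNpr1 and the pGS-40F cGMP biosensor. Stimulation uses hNppA at 0.1 nM final; luminescence is taken at baseline and 20 min post-agonist.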
NIH3T3 tox – cytotoxic compounds in NIH 3T3 cells. NIH 3T3 viability, CellTiter-Glo ATP luminescence, 48-72 h. Potency, µM (highest dose often 96.7 µM), most hits filed as inhibitors. 4.3% of 94,000 active. AID 1345082; note: nearly all actives have a fitted effect of over 55% in size
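Viability of NIH 3T3 cells after 48 or 72 hr compound treatment at 37 °C was assessed by CellTiter-Glo, with luminescence imaged following a 10 min room-temperature step.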
HEK293 tox – cytotoxic compounds in HEK 293 cells; HEK 293 viability, ATP luminescence (CellTiter-Glo), 48-72 h; Potency, µM (doses to about 115 µM), actives largely listed as inhibitors; 6.6% of 94,000 active; note: nearly all actives have a fitted effect of over 60% in size
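HEK 293 cells at 250 cells/well were exposed to compounds by pintool transfer for 48 or 72 hr at 37 degree Celsius, 5% CO2. Viability was read as ATP-coupled luminescence with CellTiter-Glo after 10 min at room temperature.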
FLuc SDR -ATP – binders stabilizing firefly luciferase, without ATP. AID 1963318. 7.8% of 1,300 active. shares compounds with FLuc inh-1. Potency, µM (titrated, usually from 32.7 µM), actives largely listed as activators. Purified FLuc-C-HiBiT, Nano-Glo HiBiT luminescence, no ATP; note: nearly all actives have a fitted effect of over 55% in size
FLuc SDR ATP – stabilizes firefly luciferase with ATP present | shares compounds with FLuc inh-1 | purified FLuc-C-HiBiT + ATP, HiBiT complementation luminescence | Potency, µM (doses to about 32.7 µM), actives largely listed as activators | 8.7% of 1,300 active;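 note: signal reports ligand binding via conformational change of the enzyme rather than luciferase catalysis; nearly all actives have a fitted effect of over 55% in size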
FLuc inh-2 – blocks firefly luciferase enzymatic activity. purified FLuc-C-HiBiT enzyme, luciferin luminescence. 42% of 1,300 active. Potency, µM (series often up to 32.7 µM), actives largely listed as inhibitors. shares compounds with FLuc inh-1. AID 1963320; note: nearly all actives have a fitted effect of over 70% in size
Hits are given with their value; n = inactive; u = inconclusive; x = no result shown; [ ] = another dose, or the depositor's remark. Only some compounds are listed: those with a hit (about 10% of all), similar ones and a draw of the others. Unless noted, calls come from the whole dose curve; as a rule, active = well fitted curve in the direction sought with a large enough effect; inconclusive = small, poorly fitted or top-dose-only effect, or another doubt; inactive = no such curve, though single readings can be large; an effect the other way counts as inactive or inconclusive.

SMILES	GPT2 inh	FLuc inh-1	hNpr1 antagonist	NIH3T3 tox	HEK293 tox	FLuc SDR -ATP	FLuc SDR ATP	FLuc inh-2
Cc1cc(C(=O)N2CCOC[C@H](Oc3ccc(S(C)(=O)=O)cc3)C2)n(C)n1	u	n	n	n	n	x	x	x
CC(=O)NC1(C)CCN(Cc2ccc(-c3ccc4c(ccn4C)c3)cc2)C1 (centres undefined)	n	4.5µM	u	u	u	n	u	7.2µM
O=C(O)c1ccc(-c2ccc(N3CCCCCC3)nc2)cc1	n	4.5µM	n	u	n	u	u	2.5µM
O=C(c1cc(-c2ccc(F)cc2)nc2ccccc12)N1CCC(Cc2nncn2CC2CC2)CC1	n	13µM	n	u	45µM	u	n	8.8µM
O=C(NC[C@H]1Cn2c(-c3ccc4c(c3)OCO4)cnc2CO1)Nc1ccccc1	n	u	n	u	u	x	x	x
CC(C)(C)C(=O)N1CCCC1C(=O)N1CCCC1c1nc2ccncc2[nH]1 (centres undefined)	n	x	x	n	n	x	x	x
Cc1ccc(-c2cccc(C=O)c2)cc1Cl	n	x	x	u	n	x	x	x
COc1ccc(C(=O)Nc2cc(-c3cccnc3)nn2-c2ccccc2)cc1	n	x	x	u	u	x	x	x
Cc1ccc(-c2ccc3nnc(CNC(=O)COc4ccccc4)n3n2)cc1C	n	n	n	n	u	x	x	x
COc1ccc(C(=O)NC2CCN(c3cc(-c4ccc(Cl)cc4)[nH]n3)C2)c(C)c1 (centres undefined)	n	n	n	u	u	x	x	x
O=C(C1CCOCC1)N1CCCC2(COc3ccccc3[S+](=O)([O-])N2)C1 (centres undefined)	n	x	x	n	n	x	x	x
O=C(Cc1cccc(F)c1)N1CC(Oc2ccc(-c3nc(-c4ccccc4)no3)cc2)C1	n	2µM	7.9µM	n	u	n	n	u
COc1ccc(CN2C(=O)[C@H](OC)[C@@H]2C2=CCN(C(=O)c3ccc(OC)cc3)CC2)cc1	n	x	x	n	u	x	x	x
O=C(NCc1ccccn1)c1nc2sccn2c1-c1ccc(F)cc1	n	x	x	u	n	x	x	x
c1coc(-c2nc3nccc(-c4ccc5c(c4)OCCCO5)n3n2)c1	n	1.3µM	u	u	u	u	u	1.8µM
COc1cccc(CNC(=O)Nc2cccc(-c3ccc(N4CCOCC4)nn3)c2)c1	u	1.1µM	u	u	u	u	u	2.8µM
Cc1ccccc1CCNC(=O)c1ccc2c(c1)nc1n2CCOC1	x	x	x	x	x	12µM	u	5µM
C[C@]1(O)CCN(C(=O)Cc2ccc3c(c2)OCO3)C[C@@H]1O	n	n	n	n	n	x	x	x
NC(=O)[C@H](Cc1ccc(O)cc1)NC(=O)C1=C[C@@H](NC(=O)CC2(CC(=O)O)CCCC2)[C@@H](O)[C@H](O)C1	n	n	n	n	n	x	x	x
Cc1ccccc1CCNC(=O)c1ccc2c(c1)nc1n2CCCCC1	x	x	x	x	x	2.8µM	u	0.88µM
CC(=O)NCCc1ncc(C)n1C1CCC1	n	n	n	n	n	x	x	x
NC(=O)C1CCCN(c2ncnc3c2cnn3-c2ccccc2)C1 (centres undefined)	x	x	x	x	x	u	u	11µM
CC(=O)N1CCNc2cc(-c3cccc(N4CCOCC4)c3)ncc2C1	x	x	x	x	x	n	n	u
COCCCn1c(C)cc(C(=O)N2CCCCCCNC(=O)CC2)c1C	n	n	n	n	n	x	x	x
CNC(=O)c1cccc(-c2cnc3[nH]cc(CC(=O)Nc4ccccc4C)c3c2)c1	n	u	n	u	u	x	x	x
SMILES	GPT2 inh	FLuc inh-1	hNpr1 antagonist	NIH3T3 tox	HEK293 tox	FLuc SDR -ATP	FLuc SDR ATP	FLuc inh-2
O=[N+]([O-])c1cn2c(n1)OCC(OCc1ccc(OC(F)(F)F)cc1)C2 (centres undefined)	n	x	x	x	x	x	x	x
Cc1ccc2nc(-c3ccc(NC(=O)Cc4ccccc4)cc3)sc2c1	x	x	x	x	x	n	n	u
CCNC(=O)N1CC(Oc2ccc(-c3nc(-c4ccccc4)no3)cc2)C1	n	0.63µM	0.25µM	n	u	n	n	u
Cc1ccc2oc(-c3ccc(C)c(NC(=O)/C=C/c4ccc(Cl)cc4)c3)nc2c1	x	x	x	x	x	n	n	u
CC(C)NC(=O)N1CCn2c(nnc2C2CCCN2)C1 (centres undefined)	n	x	x	n	n	x	x	x
CC(=O)N1CCNc2cc(-c3ccccc3F)ncc2C1	x	x	x	x	x	n	n	u
COC(=O)[C@H](Cc1ccc(OC)cc1)NC(=O)[C@H]1CN(S(=O)(=O)c2ccccc2)CCN1C(=O)c1cccs1	n	n	n	u	79µM	x	x	x
Cc1ccc(CC(=O)NCc2nnc3cc(-c4nc(C(C)C)no4)ccn23)cc1	n	n	n	n	n	x	x	x
COc1ccc(NC(=O)Cn2c(=O)c(-c3noc(C)n3)c3n(c2=O)CCCC3)c(OC)c1	n	n	n	n	n	x	x	x
CC(C)N1C[C@H](O)C[C@H]1c1nnc2n1CCN(C(=O)C1CC1)CC2	n	n	n	n	u	x	x	x
Cc1ccc2nc(-c3ccc(NC(=O)COc4c(C)ccc(C)c4C)cc3)sc2c1	x	x	x	x	x	n	n	u
Cc1noc(C)c1CC(=O)N1CCCCCC1c1nc(C2CC2)no1 (centres undefined)	n	n	n	n	n	x	x	x
COc1ccc(C(=O)Oc2ccc(C(c3c(C)[nH][nH]c3=O)c3c(C)[nH][nH]c3=O)cc2)cc1	x	x	x	x	x	n	n	u
O=C(NCCCc1ccccc1)c1nc2sccn2c1-c1cccc(C(F)(F)F)c1	n	x	x	u	50µM	x	x	x
CCCNC(=O)C1C(c2cccc(NC(=O)c3ccc(C)cc3)c2)OC(=O)N1Cc1ccc(C)cc1 (centres undefined)	n	8.9µM	u	u	u	n	4.4µM	4.4µM
COCCNC(=O)Cc1c[nH]c2ncc(-c3ccccc3C)cc12	n	n	n	u	u	x	x	x
O=C(Nc1ccccc1)N1CC(Oc2ccc(-c3nc(-c4ccccc4)no3)cc2)C1	n	1.3µM	n	n	u	n	n	u
O=C(Nc1c(C(=O)O)oc2ccccc12)c1ccc(C(F)(F)F)cc1	x	x	x	x	x	n	n	9.9µM
COCCN1C(=O)c2ccccc2C(C(=O)Nc2nnc(COC)s2)C12CCCCC2 (centres undefined)	n	n	n	u	n	x	x	x
Cc1ccc2nc(-c3ccc4nc(-c5ccc(NC(=O)c6cccc(Cl)c6)cc5)sc4c3)sc2c1S(=O)(=O)O	x	x	x	x	x	n	n	u
COc1ccccc1Nc1ccnc(N2CCC(NC(=O)c3ccc(F)cc3)CC2)n1	n	x	x	n	n	x	x	x
Cc1ccc2nc(-c3ccc(N=Nc4cc(S(=O)(=O)O)c5ccccc5c4O)cc3)sc2c1S(=O)(=O)O	x	x	x	x	x	n	n	12µM
